Data taken from PubChem BioAssay.
Several values for one entry are separate records, joined by “and”; a condition that tells them apart may be missing. Equal values may be shown once. Activity calls are given as the source filed them.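 Rule for the calls, unless noted: active = inhibition at or above 50% relative to wild type and mutant plate controls; inactive = inhibition below 50%.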

What was measured:
[1] = inhibitors of TNFa-induced NFkB p65 translocation, primary screen, imaging, HUVEC, MLSMR starter and 10KST1 sets (AID 438;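 active = inhibition above 20% together with a positive visual image hit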;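 note: compound added about 3h40 before a 20 min TNFalpha stimulation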;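 for inhibition: signal is the nuclear over cytoplasmic p65 intensity ratio per well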); conditions: HUVEC TNFa-induced p65 nuclear translocation; cell count: measured here: nuclei count (cytotoxicity indicator), at 2.08 µM; inhibition: at 2 µM, stronger effect = higher value, 0% TNFa-plus-vehicle, 100% no-TNFa wells
[2] = reduction of polyQ htt aggregates in cells – imaging, exon1htt(103Q)mCFP cells, high-content imaging, primary screen (AID 483;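 active = visual image review flags a hit and inhibition of aggregation exceeds 20%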;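 note: compound exposure lasted 3 days before fixation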;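 for nuclei count: percent of the per-plate median nuclei count of sample wells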); conditions: exon1htt(103Q)mCFP cell line, aggregate imaging, at 2 µM; inhibition of aggregation: stronger effect = higher value; nuclei count: measured here: cell count, toxicity
[3] = endothelial E-selectin expression blockers – imaging, HUVEC, immunofluorescence, MLSMR starter and 10KST1 sets, primary screen (AID 487;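 active = visually confirmed hit in the image check and inhibition above 20%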;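 for inhibition: signal is fraction of cell area covered by stained E-selectin grains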;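 for nuclei count: 100% = median nuclei count of all wells on the same plate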); conditions: HUVEC TNFalpha-induced E-selectin immunofluorescence imaging, at 2 µM; inhibition: stronger effect = higher value; nuclei count: measured here: cell number, toxicity
[4] = Primary imaging screen for DUSP6 inhibitors that restore phospho-Erk in transfected HeLa cells, chemical complementation (AID 609;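 active = compounds giving at least 50% inhibition in the cell-based MKP-3 phosphatase rescue imaging test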;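 for inhibition: phospho-Erk level distribution per well compared with pooled transfected vehicle control wells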); conditions: HeLa MKP-3 transfected, phospho-Erk imaging KS statistic, at 10 µM, cells stimulated with TPA for 15 min
[5] = biological target: Dual specificity protein phosphatase 6 (Homo sapiens) (UniProt Q16828); assay: as above; conditions: HeLa MKP-3 transfected, phospho-Erk imaging KS statistic; at 10 µM; stronger effect = higher value; cells stimulated with TPA for 15 min
Dual specificity protein phosphatase 6 (Homo sapiens), sequence (Q16828 whole entry, looked up): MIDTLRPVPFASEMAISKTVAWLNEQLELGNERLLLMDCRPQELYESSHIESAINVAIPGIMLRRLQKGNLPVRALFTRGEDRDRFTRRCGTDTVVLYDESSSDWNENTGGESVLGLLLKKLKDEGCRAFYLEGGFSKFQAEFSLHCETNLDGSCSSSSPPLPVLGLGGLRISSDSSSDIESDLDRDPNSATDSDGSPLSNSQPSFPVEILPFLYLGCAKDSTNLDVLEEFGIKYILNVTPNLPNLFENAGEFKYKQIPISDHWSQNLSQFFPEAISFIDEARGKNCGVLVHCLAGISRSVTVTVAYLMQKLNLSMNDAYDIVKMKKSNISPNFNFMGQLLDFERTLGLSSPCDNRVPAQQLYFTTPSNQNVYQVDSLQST

[6] = biological target: Voltage-gated potassium channel subunit beta-2 (Rattus norvegicus) (UniProt P62483); assay: inhibitors of rat Kvbeta2 reductase activity – biochemical, NADPH fluorescence, primary screen (AID 622;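 active = fluorescence slope higher than the sample average by over 3 SD, cut at about -0.22 in these data, passing the limit was not always enough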;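 note: slope of raw intensity against log time taken from 70 to 1610 s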); conditions: recombinant KvBeta, 4-cyanobenzaldehyde reduction, at 10 µM, stronger effect = higher value
Voltage-gated potassium channel subunit beta-2 (Rattus norvegicus), sequence (P62483 whole entry, looked up): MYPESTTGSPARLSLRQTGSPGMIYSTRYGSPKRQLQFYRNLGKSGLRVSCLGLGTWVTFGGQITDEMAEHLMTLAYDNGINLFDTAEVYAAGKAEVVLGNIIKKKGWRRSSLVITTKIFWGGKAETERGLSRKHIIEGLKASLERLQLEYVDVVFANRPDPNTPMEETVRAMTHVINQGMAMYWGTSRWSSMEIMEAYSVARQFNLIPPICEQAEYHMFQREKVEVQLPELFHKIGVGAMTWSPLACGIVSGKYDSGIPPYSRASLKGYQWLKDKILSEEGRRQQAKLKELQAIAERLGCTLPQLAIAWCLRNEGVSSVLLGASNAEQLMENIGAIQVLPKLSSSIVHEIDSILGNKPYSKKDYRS

[7] = biological target: Voltage-gated potassium channel subunit beta-2 (Rattus norvegicus) (UniProt P62483); assay: enhancers of rat Kvbeta2 NADPH turnover – biochemical, NADPH fluorescence, primary screen (AID 623;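 active = NADPH fluorescence slope more negative than the mean of all samples by about 3 SD, 99.7% confidence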;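 note: fluorescence intensity change per second fitted from 20 to 320 s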); conditions: Recombinant KvBeta, NADPH fluorescence decrease slope, 10 min; at 10 µM; stronger effect = lower value
[8] = biological target: Alpha-2C adrenergic receptor (Homo sapiens) (UniProt P18825); assay: compounds altering alpha2C-coupled GIRK flux – cell-based, HEK293 alpha2C/GIRK1/2, thallium flux, primary screen (AID 624;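 active = fluorescence slope after compound addition differing from the mean of all screened samples at 99.7% confidence, in either direction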;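 note: slope of fluorescence ratio to pre-addition baseline per second over 15 to 24 s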); conditions: thallium flux BTC fluorescence, at 10 µM, actives lie on both sides
Alpha-2C adrenergic receptor (Homo sapiens), sequence (P18825 whole entry, looked up): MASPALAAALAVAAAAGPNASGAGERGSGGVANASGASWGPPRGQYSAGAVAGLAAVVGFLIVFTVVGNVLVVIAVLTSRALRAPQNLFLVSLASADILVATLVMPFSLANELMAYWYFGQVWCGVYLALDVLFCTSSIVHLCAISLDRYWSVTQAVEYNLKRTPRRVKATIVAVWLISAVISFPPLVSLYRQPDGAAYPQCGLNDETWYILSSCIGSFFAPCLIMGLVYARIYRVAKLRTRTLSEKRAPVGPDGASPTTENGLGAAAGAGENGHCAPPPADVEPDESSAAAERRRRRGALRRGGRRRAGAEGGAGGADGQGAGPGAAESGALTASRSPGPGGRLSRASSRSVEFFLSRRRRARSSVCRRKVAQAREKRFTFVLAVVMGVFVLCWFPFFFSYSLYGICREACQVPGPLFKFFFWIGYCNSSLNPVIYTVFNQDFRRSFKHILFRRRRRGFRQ

[9] = inhibitors of larval lipid processing in zebrafish, primary screen, whole organism, PED6 fluorescence, gall bladder and intestine (AID 686;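 active = a full or partial loss of lipid-probe fluorescence in the fish gall bladder, intestine or both, judged by eye; inactive = no fluorescence loss, or compound toxic to the fish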;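 note: larvae 5 to 7 days old with five fish per well; signal comes from phospholipase A2 cleavage of quenched PED6 carried via bile; overnight exposure to compound and PED6 before scoring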); conditions: Zebrafish larvae PED6 lipid processing, fluorescence scoring; screened at 20 µM (by protocol)
[10] = loss of swimming-algae plug formation – whole organism, Chlamydomonas reinhardtii, WT vs cilia-less mutant, absorbance, 96-well, primary screen (AID 463189); conditions: Chlamydomonas reinhardtii gravitaxis, OD600 absorbance, 2 days; at 10 µM; stronger effect = higher value;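 note: 0% = wild type cc124 cells in DMSO and 100% = ciliumless bld1 mutant cells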
[11] = blockers of RIG-like receptor reporter activation – cell-based, Sendai virus stimulus, luciferase, 10K MLSCN set, TLR/RLR signaling modifier project, primary screen (AID 602276;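 active = inhibition at or above 50% at 10 µM; inactive = inhibition below 50%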;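 note: firefly luciferase from ISG56 promoter only with Renilla not read in this screen; 0% = Sendai virus plus DMSO and 100% = medium plus DMSO without virus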); conditions: HEK293 RL24 IRF3 luciferase reporter, at 10 µM, stronger effect = higher value
[12] = TLR3 IRF3 reporter activation blockers – cell-based, poly I:C stimulus, luciferase, 10K MLSCN set, primary screen (AID 602277;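 active = inhibition of the reporter signal at or above 50%; inactive = inhibition below 50%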); conditions: HEK293-TLR3 RL24 IRF3 luciferase reporter, at 10 µM, stronger effect = higher value
[13] = biological target: Muscarinic acetylcholine receptor M4 (Homo sapiens) (UniProt P08173); assay: M4-linked GIRK flux change, two-sided – cell-based, HEK293 M4/GIRK, thallium flux, BTC-AM, M4 allosteric agonist project, primary screen (AID 625;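 active = fluorescence slope after compound addition differing from the mean of all tested samples at 99.7% confidence, mostly higher but some lower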;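 note: thallium influx through GIRK channels coupled to M4 in HEK293 cells with BTC-AM dye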); conditions: at 10 µM, actives lie on both sides
Muscarinic acetylcholine receptor M4 (Homo sapiens), sequence (P08173 whole entry, looked up): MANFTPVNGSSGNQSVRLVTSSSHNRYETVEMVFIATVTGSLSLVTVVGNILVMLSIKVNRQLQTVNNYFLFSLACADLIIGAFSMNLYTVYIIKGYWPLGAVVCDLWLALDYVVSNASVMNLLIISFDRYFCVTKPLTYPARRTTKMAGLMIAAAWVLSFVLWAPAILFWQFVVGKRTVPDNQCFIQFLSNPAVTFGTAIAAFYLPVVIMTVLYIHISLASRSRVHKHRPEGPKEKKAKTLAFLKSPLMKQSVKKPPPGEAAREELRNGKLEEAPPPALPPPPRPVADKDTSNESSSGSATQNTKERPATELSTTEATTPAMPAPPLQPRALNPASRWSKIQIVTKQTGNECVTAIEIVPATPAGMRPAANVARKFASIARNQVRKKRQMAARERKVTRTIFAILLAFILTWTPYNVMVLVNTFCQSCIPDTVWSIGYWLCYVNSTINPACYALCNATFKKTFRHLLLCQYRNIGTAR

[14] = measured here: cell density z-score
[15] = measured here: nuclear c-Myc green intensity z-score
[16] = measured here: nuclear pErk red intensity z-score, stronger effect = higher value

Compound	cell count [1]	inhibition [1]	inhibition of aggregation [2]	nuclei count [2]	inhibition [3]	nuclei count [3]	z-score [4, 14]	z-score [4, 15]	z-score [4, 16]	inhibition [5]	fluorescence slope [6]	NADPH fluorescence slope [7]	slope [8]	outcome [9]	inhibition [10]	inhibition [11]	inhibition [12]	fluorescence slope [13]
COCCOC(=O)c1c(C)nc(SCC(=O)Nc2ccc(OC)cc2)c(C#N)c1-c1ccco1	386	-17.9% (inactive)	-11.5% (inactive)	76%	-23.1% (inactive)	90%	-0.584	-0.072	-0.599	-6.59% (inactive)	-0.422 (inactive)	-2.9e-05 (inactive)	0.00733 (inactive)	inactive	-0.332% (inactive)	16.9% (inactive)	12.1% (inactive)	–
CC1CCc2cc(F)cc3c(O)c(C(=O)Nc4cnccn4)c(=O)n1c23 (stereo unspecified)	457	-7.7% (inactive)	3.8% (inactive)	99.3%	-40.6% (inactive)	99.4%	0.762	0.74	0.103	17.5% (inactive)	-0.351 (inactive)	2e-05 (inactive)	0.0057 (inactive)	inactive	-9.12% (inactive)	13.2% (inactive)	21.7% (inactive)	–
COc1ccc2c(c1OC)C(=O)OC2C1c2c(cc3c(c2OC)OCO3)CCN1C (stereo unspecified)	463 and 544	-10.9% (inactive) and 0.8% (inactive)	-1% (inactive) and -12.6% (inactive)	101% and 94.4%	-43.9% (inactive) and -115% (inactive)	132% and 119%	1.55	-0.813	-0.77	5.42% (inactive)	-0.541 (inactive) and -0.459 (inactive)	7.5e-05 (inactive) and -6e-05 (inactive)	0.0053 (inactive) and 0.00526 (inactive)	inactive	19.2% (inactive)	23.1% (inactive) and 13.1% (inactive)	29.1% (inactive) and 24% (inactive)	–
Cn1cnc2c1c(=O)[nH]c(=O)n2C	544	-10.8% (inactive)	-16.4% (inactive)	97%	-30.6% (inactive)	124%	-0.137	-0.093	1.06	-6.41% (inactive)	-0.513 (inactive)	1.2e-05 (inactive)	0.00542 (inactive)	inactive	8.14% (inactive) and 20.9% (inactive)	13.1% (inactive)	16.1% (inactive)	–
CCC1=C(C(=O)OC)C(c2cc(OC)ccc2OC)C(C#N)=C(N)O1 (stereo unspecified)	296	-8.8% (inactive)	6.8% (inactive)	106%	-58% (inactive)	129%	1.11	0.712	-2.04	5.65% (inactive)	-0.478 (inactive)	-0.000233 (inactive)	0.00469 (inactive)	inactive	-0.583% (inactive)	17% (inactive)	24% (inactive)	–
N#CCc1nc2c3c4c(sc3ncn2n1)CCCC4	436	-7.3% (inactive)	-155% (inactive)	1.9%	-12.1% (inactive)	130%	0.106	1.08	0.152	5.95% (inactive)	-0.413 (inactive)	-4.9e-05 (inactive)	0.00471 (inactive)	inactive	0.738% (inactive)	5.18% (inactive)	-26.2% (inactive)	0.00496 (inactive)
COc1ccc(C2CNC(=O)C2)cc1OC1CCCC1 (stereo unspecified)	595	-1.7% (inactive)	-10.3% (inactive)	97.8%	-59.8% (inactive)	124%	-1.08	-0.0715	0.178	3.45% (inactive)	-0.507 (inactive)	-0.000115 (inactive)	0.00579 (inactive)	inactive	0.165% (inactive) and 12.7% (inactive)	15.5% (inactive)	0.301% (inactive)	–
CCCCC(=O)Nc1c(O)c2ccccc2[nH]c1=O	450	1.5% (inactive)	-22.7% (inactive)	104%	-155% (inactive)	137%	-1.21	0.174	1.14	-8.95% (inactive)	-0.491 (inactive)	-0.000197 (inactive)	0.00511 (inactive)	inactive	-4.89% (inactive)	2.04% (inactive)	1.03% (inactive)	–
Cc1nnc2n(Cc3ccccc3)c(=O)c3c4c(sc3n12)COC(C(C)C)C4 (stereo unspecified)	511	9.8% (inactive)	29.9% (inactive)	80.8%	-54.8% (inactive)	118%	0.665	-0.394	-1.52	-1.12% (inactive)	-0.46 (inactive)	-0.000365 (inactive)	0.00653 (inactive)	inactive	146% (active)	11.6% (inactive)	3.4% (inactive)	–
CC(=O)OC(C)C[N+](C)(C)C (stereo unspecified)	551	2.7% (inactive)	-10.4% (inactive)	93.2%	-37.2% (inactive)	109%	-0.162	0.661	-1.46	5.42% (inactive)	-0.469 (inactive)	-5.5e-06 (inactive)	0.0149 (active)	inactive	4.19% (inactive) and 8.31% (inactive)	8.52% (inactive)	29.7% (inactive)	–
